Measured values reported in PubChem BioAssay (Tox21).
Inconclusive results are not listed. Active and inactive are the calls of the source. Unless noted, the call rests on the fitted dose curve; in most records, active means well fitted curve in the direction sought with a large enough effect in the repeat runs; inconclusive means weak or mixed curves; inactive means no such curve, though single readings can be large; an effect the other way counts as inactive or inconclusive.

Experiments:
[1] = qHTS assay to identify small molecule antagonists of the estrogen receptor alpha (ER-alpha) signaling pathway using the BG1 cell line in the presence of 0.1 nM 17-beta-estradiol - cell viability counter screen (AID 1259241); further: nearly all actives have a fitted effect of over 40% in size
In short: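 Measures cytotoxicity alongside the ER-alpha antagonist readout: VM7Luc4E2 cells, charcoal-stripped serum, 0.1 nM 17beta-estradiol final, 22 hr compound incubation at 37C, CellTiter-Fluor fluorescence.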

[2] = qHTS assay to identify small molecule antagonists of the androgen receptor (AR) signaling pathway using the MDA cell line in the presence of 0.5 nM R1881 - cell viability counter screen (AID 1259242); further: nearly all actives have a fitted effect of over 45% in size
In short: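 Fluorescence from CellTiter-Fluor, which reports protease activity of live cells, was read 30 min after reagent addition to MDA-kb2 cells that had been incubated 16 hr with compound and 0.5 nM R1881.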

[3] = biological target: Androgen receptor (Homo sapiens) (UniProt P10275); assay: qHTS assay to identify small molecule antagonists of the androgen receptor (AR) signaling pathway using the MDA cell line in the presence of 0.5 nM R1881 (AID 1259243); further: nearly all actives have a fitted effect of over 50% in size; further: potency means the concentration at half of the fitted maximal effect
In short: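 Inhibition of R1881 (0.5 nM final) induced reporter signal was measured in human MDA-kb2 cells; note the MMTV promoter also responds to GR. Exposure lasted 16 hr at 37C.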

[4] = qHTS assay to identify small molecule HDAC inhibitors (AID 1259364); further: nearly all actives have a fitted effect of over 45% in size; further: potency means the concentration at half of the fitted maximal effect; on activity change, negative = inhibition: top concentration of the series differs between compounds
In short: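 Endogenous HDAC class I/II activity was measured in wild-type HCT-116 cells by HDAC-Glo luminescence after 2 h compound treatment.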

[5] = qHTS assay to identify small molecule HDAC inhibitors - cell viability counter screen (AID 1259365); further: series mostly up to about 92 µM; nearly all actives have a fitted effect of over 50% in size
In short: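 Following a 2hr exposure of overnight-plated wild-type HCT-116 cells to DMSO-delivered compounds, CellTiter-Glo was added and luminescence recorded after 30min at room temperature.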

[6] = qHTS assay to identify small molecule agonists of the sonic hedgehog signaling (Shh) pathway - cell viability counter screen (AID 1259366); further: nearly all actives have a fitted effect of over 50% in size; further: potency means the concentration at half of the fitted maximal effect
In short: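 After a 4hr attachment at 37C, NIH/3T3 cells bearing an integrated Gli1-driven luciferase reporter were dosed with compounds. Treatment lasted 24hr, with the final hour including CellTiter-Fluor for a fluorescence viability measurement.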

[7] = qHTS assay to identify small molecule antagonists of the sonic hedgehog signaling (Shh) pathway - cell viability counter screen (AID 1259367); further: nearly all actives have a fitted effect of over 55% in size; further: potency means the concentration at half of the fitted maximal effect
In short: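 Cells: 3T3 Gli1-Luc, 2,000/well, 4 hr pre-incubation. Compounds in DMSO, then conditioned medium. Incubation 24 hr, 37C, 5% CO2. CellTiter-Fluor at 23 hr, 1 hr, fluorescence.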

[8] = qHTS assay to identify small molecule agonists of the sonic hedgehog signaling (Shh) pathway (AID 1259368; calls by dose curve;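 further: NIH/3T3-derived 3T3Gli1-Luc cells carrying a stable Gli1-driven firefly luciferase reporter; series mostly up to about 92 µM; nearly all actives have a fitted effect of over 15% in size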)
In short: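 Luminescent signal was taken as a measure of Gli1-controlled luciferase expression in stably transfected NIH/3T3-derived cells that had been treated for 24 hr with compounds delivered in DMSO.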

[9] = qHTS assay to identify small molecule antagonists of the sonic hedgehog signaling (Shh) pathway (AID 1259369; calls by dose curve; further: nearly all actives have a fitted effect of over 45% in size; further: potency means the concentration at half of the fitted maximal effect)
In short: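 Screening used 3T3Gli1-Luc cells at 2,000 per well, compounds delivered in DMSO, and conditioned medium as agonist stimulus; plates incubated 24hr at 37 C and 5% CO2 before a 30min luciferase step.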

[10] = biological target: Estrogen receptor beta (Homo sapiens) (UniProt Q92731); assay: qHTS assay to identify small molecule antagonists of the estrogen receptor beta (ER-beta) signaling pathway (AID 1259378; active means well fitted inhibition curve with a large enough effect in the signal ratio in the repeat runs, not every such curve was filed as active; the % refers to the signal ratio; further: potency means the concentration at half of the fitted maximal effect)
In short: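 Antagonist mode: compounds added to beta-lactamase reporter HEK293T ER-beta-UAS cells stimulated with E2 (1nM final), 16 hr at 37C. LiveBLAzer B/G FRET substrate, 2 hours room temperature, fluorescence read-out.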

[11] = qHTS assay to identify small molecule agonists of the androgen receptor (AR) signaling pathway in the presence of an antagonist - cell viability counter screen (AID 1259379);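 further: MDA-kb2 human breast cancer cells carrying an MMTV luciferase reporter; series mostly up to about 92 µM; nearly all actives have a fitted effect of over 25% in size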
In short: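 In MDA-kb2 cells (human breast carcinoma, MMTV-luciferase), compounds at 15 concentrations plus 3.0uM nilutamide; 16 hr, 37C, 0% CO2; CellTiter-Fluor fluorescence read for viability.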

[12] = biological target: Androgen receptor (Homo sapiens) (UniProt P10275); assay: qHTS assay to identify small molecule agonists of the androgen receptor (AR) signaling pathway in the presence of an antagonist (AID 1259381; calls by dose curve; further: nearly all actives have a fitted effect of over 15% in size)
In short: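 Here, 15-concentration compound series were pin-transferred onto MDA-kb2 MMTV-luciferase cells already dosed with nilutamide (3.0uM final). After 16hr at 37C, ONE-Glo was added and luminescence read 30min later at room temperature.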

[13] = qHTS assay to identify small molecule antagonists of the estrogen receptor beta (ER-beta) signaling pathway - cell viability counter screen (AID 1259382);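 further: HEK293T cells carrying ER-beta-UAS-bla reporter stimulated with estradiol; series mostly up to about 92 µM; nearly all actives have a fitted effect of over 55% in size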
In short: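 Tox21 10K library tested in qHTS format on ER-beta-bla HEK293T cells stimulated with 1nM E2; 16 hr treatment at 37C. Same-well CellTiter-Glo luminescence served as the cell viability measure.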

[14] = qHTS assay to identify small molecule agonists of the estrogen receptor beta (ER-beta) signaling pathway - cell viability counter screen (AID 1259380); further: nearly all actives have a fitted effect of over 30% in size; further: potency means the concentration at half of the fitted maximal effect
In short: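 Viability of ER-beta-UAS-bla HEK293T cells was determined by CellTiter-Glo luminescence following 16 hr treatment with test compounds at 37C.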

[15] = biological target: Estrogen receptor (Homo sapiens) (UniProt P03372); assay: qHTS assay to identify small molecule agonists of the estrogen receptor alpha (ER-alpha) signaling pathway in the presence of an antagonist (AID 1259383; calls by dose curve; further: top concentration of the series differs between compounds; nearly all actives have a fitted effect of over 15% in size)
In short: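 In VM7Luc4E2 cells, 4,000 per well, compounds at 15 concentrations were co-incubated 22hr at 37C with 10.0nM final ICI-182,780. Luminescence from the stably transfected 4×ERE-luciferase reporter was recorded 30min after ONE-Glo addition.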

[16] = qHTS assay to identify small molecule agonists or antagonists of the thyroid stimulating hormone receptor (TSHR) signaling pathway - wild type cell line counter screen (AID 1259384; calls by dose curve)
In short: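 Counter screen in untransfected Hek293: compounds (15-point titration, triplicate) plus phosphodiesterase inhibitor Ro20-1724 added after 18 h plating; 30 min RT. Intracellular cAMP via competitive d2/cryptate immunoassay, 1 h incubation.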

[17] = biological target: Thyrotropin receptor (Homo sapiens) (UniProt P16473); assay: qHTS assay to identify small molecule antagonists of the thyroid stimulating hormone receptor (TSHR) signaling pathway (AID 1259385; calls by dose curve; further: nearly all actives have a fitted effect of over 20% in size)
In short: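 Antagonist mode: compound-treated TSHR-expressing HEK293 cells were stimulated with 1.5 ng/mL TSH (final) in presence of Ro20-1724 for 30 min at RT. HTRF cAMP detection after 1 h; each compound tested at 15 concentrations, triplicate.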

[18] = biological target: Estrogen receptor (Homo sapiens) (UniProt P03372); assay: qHTS assay to identify small molecule antagonists of the estrogen receptor alpha (ER-alpha) signaling pathway using the BG1 cell line in the presence of 0.1 nM 17-beta-estradiol (AID 1259244); further: nearly all actives have a fitted effect of over 50% in size
In short: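 Quantitative high-throughput screen in VM7Luc4E2 cells: compound plus 0.1 nM E2 (final), 22 h, 37C, 5% CO2; ONE-Glo added, 30 min room temperature, luminescence measured.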

[19] = qHTS assay to identify small molecule phospholipidosis (PLD) inducers (AID 1259344; active means well fitted curve in the direction sought with a large enough effect; an effect the other way counts as inactive or inconclusive)
In short: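 Phospholipidosis is scored by imaging LipidTOX-stained pits in HepG2 cells exposed to compound for 24 h at 37 C; pit counts and integrated intensities per well and per cell serve as outputs.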

[20] = biological target: Estrogen receptor beta (Homo sapiens) (UniProt Q92731); assay: qHTS assay to identify small molecule agonists of the estrogen receptor beta (ER-beta) signaling pathway (AID 1259377; active means well fitted activation curve with a large enough effect in the signal ratio in the repeat runs, not every such curve was filed as active; the % refers to the signal ratio)
In short: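 In HEK293T cells bearing a UAS-beta-lactamase reporter under ER-beta control, DMSO-delivered compounds were incubated for 16 hr at 37C. Activity was detected as fluorescence 2 hours after LiveBLAzer B/G FRET substrate addition.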
On the % scale 0 is the no-effect control and ±100 the full control effect.

Chain of Androgen receptor (Homo sapiens) (P10275 whole entry, looked up): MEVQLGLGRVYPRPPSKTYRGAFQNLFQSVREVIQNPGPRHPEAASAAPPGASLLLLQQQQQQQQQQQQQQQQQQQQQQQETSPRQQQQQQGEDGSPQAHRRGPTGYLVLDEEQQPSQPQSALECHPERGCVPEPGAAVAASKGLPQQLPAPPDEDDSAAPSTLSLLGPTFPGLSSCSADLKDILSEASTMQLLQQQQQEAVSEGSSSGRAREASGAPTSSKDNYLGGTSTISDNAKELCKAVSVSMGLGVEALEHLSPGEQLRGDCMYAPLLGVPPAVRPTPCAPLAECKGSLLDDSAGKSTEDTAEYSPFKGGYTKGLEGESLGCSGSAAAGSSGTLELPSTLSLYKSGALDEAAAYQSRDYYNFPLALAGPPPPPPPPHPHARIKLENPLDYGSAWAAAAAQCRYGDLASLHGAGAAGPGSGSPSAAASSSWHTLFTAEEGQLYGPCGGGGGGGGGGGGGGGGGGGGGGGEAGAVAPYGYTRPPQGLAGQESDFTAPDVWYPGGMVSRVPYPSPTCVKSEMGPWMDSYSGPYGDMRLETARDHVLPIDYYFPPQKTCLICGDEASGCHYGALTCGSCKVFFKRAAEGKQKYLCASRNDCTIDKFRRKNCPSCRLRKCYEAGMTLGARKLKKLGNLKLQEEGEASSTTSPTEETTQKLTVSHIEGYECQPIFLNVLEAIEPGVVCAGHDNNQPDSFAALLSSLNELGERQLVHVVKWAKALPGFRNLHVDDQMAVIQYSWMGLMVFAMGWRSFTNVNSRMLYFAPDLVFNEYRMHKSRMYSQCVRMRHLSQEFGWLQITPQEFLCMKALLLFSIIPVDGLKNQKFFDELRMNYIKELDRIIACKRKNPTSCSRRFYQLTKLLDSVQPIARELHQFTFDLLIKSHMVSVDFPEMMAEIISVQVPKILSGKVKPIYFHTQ
Chain of Thyrotropin receptor (Homo sapiens) (P16473 whole entry, looked up): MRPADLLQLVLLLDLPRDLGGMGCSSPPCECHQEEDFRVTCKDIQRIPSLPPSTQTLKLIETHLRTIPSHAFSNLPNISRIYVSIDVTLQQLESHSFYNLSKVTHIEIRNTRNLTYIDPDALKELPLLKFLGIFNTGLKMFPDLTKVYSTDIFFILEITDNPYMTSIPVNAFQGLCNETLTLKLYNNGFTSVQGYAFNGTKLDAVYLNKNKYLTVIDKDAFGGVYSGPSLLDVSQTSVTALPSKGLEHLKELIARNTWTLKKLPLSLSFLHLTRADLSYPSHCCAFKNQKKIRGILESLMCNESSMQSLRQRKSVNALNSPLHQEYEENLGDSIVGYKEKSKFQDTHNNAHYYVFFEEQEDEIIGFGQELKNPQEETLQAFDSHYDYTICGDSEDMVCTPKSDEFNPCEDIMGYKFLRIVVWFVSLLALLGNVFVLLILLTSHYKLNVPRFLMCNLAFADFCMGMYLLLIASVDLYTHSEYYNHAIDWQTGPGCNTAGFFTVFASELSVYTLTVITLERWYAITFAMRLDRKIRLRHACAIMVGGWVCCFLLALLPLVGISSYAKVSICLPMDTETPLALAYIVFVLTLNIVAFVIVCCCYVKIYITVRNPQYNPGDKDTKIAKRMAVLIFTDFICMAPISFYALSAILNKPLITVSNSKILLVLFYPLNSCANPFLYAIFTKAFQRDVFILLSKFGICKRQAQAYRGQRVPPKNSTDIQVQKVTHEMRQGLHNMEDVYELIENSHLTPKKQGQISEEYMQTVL
Chain of Estrogen receptor (Homo sapiens) (P03372 whole entry, looked up): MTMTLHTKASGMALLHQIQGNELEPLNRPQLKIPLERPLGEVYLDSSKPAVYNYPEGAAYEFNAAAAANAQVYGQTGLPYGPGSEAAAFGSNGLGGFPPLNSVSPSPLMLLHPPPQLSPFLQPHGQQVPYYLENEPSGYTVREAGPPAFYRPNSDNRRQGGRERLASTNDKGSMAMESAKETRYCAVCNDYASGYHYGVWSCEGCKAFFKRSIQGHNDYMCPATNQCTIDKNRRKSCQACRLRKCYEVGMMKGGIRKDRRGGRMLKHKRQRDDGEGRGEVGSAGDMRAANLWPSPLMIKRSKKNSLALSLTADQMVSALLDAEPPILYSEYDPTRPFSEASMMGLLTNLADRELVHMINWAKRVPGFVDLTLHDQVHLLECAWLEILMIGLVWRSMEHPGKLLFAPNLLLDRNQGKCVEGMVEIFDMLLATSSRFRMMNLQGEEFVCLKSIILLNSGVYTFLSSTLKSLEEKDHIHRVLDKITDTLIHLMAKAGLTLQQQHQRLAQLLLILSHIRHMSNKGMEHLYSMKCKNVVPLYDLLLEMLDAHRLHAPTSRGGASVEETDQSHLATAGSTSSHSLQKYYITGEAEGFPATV
Chain of Estrogen receptor beta (Homo sapiens) (Q92731 whole entry, looked up): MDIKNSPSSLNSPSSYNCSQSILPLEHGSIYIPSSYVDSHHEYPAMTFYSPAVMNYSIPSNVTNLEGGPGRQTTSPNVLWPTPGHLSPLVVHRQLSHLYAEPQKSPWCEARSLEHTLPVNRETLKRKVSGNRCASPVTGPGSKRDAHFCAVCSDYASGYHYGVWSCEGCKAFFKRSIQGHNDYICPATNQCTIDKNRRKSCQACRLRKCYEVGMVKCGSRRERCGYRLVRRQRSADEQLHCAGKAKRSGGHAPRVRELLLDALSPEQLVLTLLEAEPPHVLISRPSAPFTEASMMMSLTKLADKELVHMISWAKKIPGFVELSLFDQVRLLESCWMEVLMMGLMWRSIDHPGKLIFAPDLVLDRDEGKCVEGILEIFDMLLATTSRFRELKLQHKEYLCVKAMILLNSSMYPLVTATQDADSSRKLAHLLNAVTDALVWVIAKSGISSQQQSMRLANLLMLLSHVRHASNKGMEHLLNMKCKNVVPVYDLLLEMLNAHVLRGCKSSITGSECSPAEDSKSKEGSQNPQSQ

C1CCC2OC2C1 (centres undefined)
inactive: Potency [1] | Potency [2] | Potency [3] | Potency [4] | outcome [5] | Potency [6] | Potency [7] | outcome [8] | Potency [9] | Potency [10] | Potency [11] | Potency [12] | Potency [13]

O=C(NS(=O)(=O)/C=C/c1cccs1)c1ccc(F)cc1Br
inactive: Potency [1] | Potency [2] | Potency [3] | Potency [4] | outcome [5] | Potency [6] | Potency [7] | outcome [8] | Potency [9] | Potency [11] | Potency [14] | Potency [12] | Potency [13] | Potency [15]

O=C(O)c1cccc(N(Cc2cccnc2)c2ccc(OC(F)F)c(OC(F)F)c2)c1
active: Potency [3] 24.3 µM | Potency [9] 0.969 µM | Potency [14] 48.6 µM
inactive: Potency [1] | Potency [2] | Potency [4] | outcome [5] | Potency [6] | Potency [7] | outcome [8] | Potency [11] | Potency [12] | Potency [16] | Potency [17]

CCN(CC)CCOC(=O)C1(c2ccccc2)CCCC1
inactive: Potency [1] | Potency [2] | Potency [3] | Potency [18] | Potency [19] | Potency [4] | outcome [5] | Potency [6] | Potency [7] | outcome [8] | Potency [9] | Potency [20] | Potency [10] | Potency [11] | Potency [14] | Potency [12] | Potency [13] | Potency [15] | Potency [16] | Potency [17]

O=C(CCN1CCN2CCCC2C1)N1c2ccccc2Sc2ccc(Cl)cc21 (centres undefined)
inactive: activity change, negative = cytotoxicity [1] -14.8% [at 19 µM] | viability change, negative = cytotoxic [2] -3.61% [at 19 µM] | activity, negative = inhibition [3] -18% [at 19 µM] | activity change, negative = inhibition [18] 3.86% [at 19 µM] | activity change, negative = inhibition [4] 3.91% [at 19 µM] | activity change, negative = cytotoxicity [5] -2.44% [at 19 µM] | activity change [8] -0.0401% [at 18.9 µM] | activity change, negative = inhibition [9] -18.5% [at 19 µM] | activation [20] -2.5% [at 19 µM] | activity, negative = inhibition [10] -12.6% [at 19 µM] | activity change, negative = cytotoxicity [11] -7.38% [at 19 µM] | activity change, negative = cytotoxicity [14] -14.2% [at 19 µM] | activation [12] -1.48% [at 19 µM] | activity change, negative = cytotoxicity [13] -9.75% [at 19 µM] | activation [15] -1.43% [at 19 µM] | cAMP activity change [16] -1.23% [at 18.9 µM, stronger effect = higher value]

CC(C)c1ccc2c(C(C)C)cc(C(C)C)c(S(=O)(=O)O)c2c1
inactive: Potency [1] | Potency [2] | Potency [3] | Potency [4] | outcome [5] | Potency [7] | outcome [8] | Potency [9] | Potency [11] | Potency [12] | Potency [13] | Potency [15] | Potency [16]

COC(=O)CSc1cc(N=c2sc(=O)n3n2CCCC3)c(F)cc1Cl
inactive: Potency [1] | Potency [2] | Potency [3] | Potency [4] | outcome [5] | Potency [6] | Potency [7] | outcome [8] | Potency [9] | Potency [20] | Potency [11] | Potency [12] | Potency [13] | Potency [16] | Potency [17]

CC(C(=O)O)c1ccc(-c2ccccc2)c(F)c1 (centres undefined)
active: Potency [4] 43.3 µM
inactive: Potency [1] | Potency [2] | Potency [18] | Potency [19] | outcome [5] | Potency [6] | Potency [7] | outcome [8] | Potency [9] | Potency [10] | Potency [11] | Potency [14] | Potency [13] | Potency [15]

CC(=O)O[C@H]1C[C@@H]2CC[C@@H]3[C@H](CC[C@@]4(C)[C@H]3C[C@H]([N+]3(C)CCCCC3)[C@@H]4OC(C)=O)[C@@]2(C)C[C@@H]1N1CCCCC1
inactive: Potency [1] | Potency [2] | Potency [18] | Potency [19] | Potency [4] | outcome [5] | Potency [6] | Potency [7] | outcome [8] | Potency [9] | Potency [11] | Potency [13] | Potency [15] | Potency [17]

ClC(Cl)(Cl)c1ccc(C(Cl)(Cl)Cl)cc1
inactive: Potency [1] | Potency [2] | Potency [18] | Potency [4] | outcome [5] | Potency [6] | Potency [7] | outcome [8] | Potency [9] | Potency [20] | Potency [10] | Potency [11] | Potency [14] | Potency [13] | Potency [15] | Potency [16]

CCc1nn(C2CCCCC2)c2cc(C3(C#N)CCC(C(=O)O)CC3)ccc12 (centres undefined)
active: Potency [6] 30.6 µM | Potency [7] 27.3 µM | Potency [10] 13.7 µM | Potency [14] 8.63 µM
inactive: Potency [1] | Potency [2] | Potency [18] | Potency [4] | outcome [5] | outcome [8] | Potency [9] | Potency [20] | Potency [13] | Potency [15] | Potency [16] | Potency [17]

Cc1occc1S
inactive: Potency [1] | Potency [2] | Potency [18] | Potency [4] | outcome [5] | Potency [6] | Potency [7] | outcome [8] | Potency [9] | Potency [20] | Potency [10] | Potency [11] | Potency [13] | Potency [16] | Potency [17]

CCCc1ccccc1
inactive: Potency [1] | Potency [2] | Potency [18] | Potency [4] | outcome [5] | Potency [6] | Potency [7] | outcome [8] | Potency [9] | Potency [20] | Potency [10] | Potency [11] | Potency [13] | Potency [15] | Potency [16] | Potency [17]

O=[N+]([O-])c1cccc(Cl)c1Cl
inactive: Potency [1] | Potency [2] | Potency [18] | Potency [4] | outcome [5] | Potency [6] | Potency [7] | outcome [8] | Potency [9] | Potency [20] | Potency [10] | Potency [11] | Potency [14] | Potency [13] | Potency [16] | Potency [17]

CC(=O)O[C@@H]1C(=O)O[C@@H]2[C@H]1OC(=O)[C@@H]2OC(C)=O
inactive: Potency [1] | Potency [2] | Potency [18] | PLD induction [19] 0.969% [at 7.66 µM] | Potency [4] | Potency [6] | outcome [8] | Potency [9] | Potency [20] | Potency [10] | Potency [11] | Potency [14] | Potency [13] | Potency [17]

CC(=O)NCCCS(=O)(=O)O
inactive: Potency [1] | Potency [2] | Potency [18] | Potency [19] | Potency [4] | outcome [5] | Potency [6] | outcome [8] | Potency [9] | Potency [20] | Potency [10] | Potency [11] | Potency [14] | Potency [13] | Potency [15] | Potency [16] | Potency [17]
